According to the supplement of paper PMC12808144:

What was measured:
Mel-DCC-11 = test: cell viability relative to DMSO control (fraction of DMSO control); higher = less cytotoxic, active = 0.5 or less; conditions: 1 µM; 120 h
Method in brief: (§1)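 Three cell types were screened against 315 approved anti-cancer drugs from TargetMol, acoustically pre-spotted in 384-well plates at 1 µM in duplicate over 120 h: NHEM-hTERT immortalized melanocytes (2500/well), patient-derived Mel-DCC-11 and its resistant subline Mel-DCC-11-R (both 1500/well), all in 40 µl per well. The subline was tested alone and with 8 µM of its selecting drug. Viability, measured by luminescence, was normalised to vehicle controls and averaged across duplicates, with ATPlite 1step as the readout.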

NHEM-hTERT = test: as above; conditions: 1 µM; 120 h
Method in brief: as §1

Mel-DCC-11-R = test: cell viability relative to DMSO control (fraction of DMSO control); higher = less cytotoxic, active = 0.8 or less; conditions: 1 µM, 120 h
Method in brief: as §1

| SMILES | cell viability (Mel-DCC-11) | cell viability (NHEM-hTERT) | cell viability (Mel-DCC-11-R; vemurafenib co-treatment 0 µM) | cell viability (Mel-DCC-11-R; vemurafenib co-treatment 8 µM) |
| --- | --- | --- | --- | --- |
| COc1cc(NS(C)(=O)=O)ccc1Nc1c2ccccc2nc2ccccc12 [Amsacrine] | 1.1 (inactive) | 0.72 (inactive) | 1.06 (inactive) | 0.539 (active) |
| COc1ccc2cc1Oc1ccc(cc1)C[C@H]1c3cc(c(OC)cc3CCN1C)Oc1c(OC)c(OC)cc3c1[C@H](C2)N(C)CC3 [Tetrandrine] | 0.653 (inactive) | 1.25 (inactive) | 0.886 (inactive) | 1.05 (inactive) |
| Nc1cccc2c1C(=O)N(C1CCC(=O)NC1=O)C2=O (stereo unspecified) [Pomalidomide] | 1.03 (inactive) | 1.15 (inactive) | 1 (inactive) | 1.25 (inactive) |
| CCc1cc2c(cc1N1CCC(N3CCOCC3)CC1)C(C)(C)c1[nH]c3cc(C#N)ccc3c1C2=O [Alectinib] | 1.2 (inactive) | 0.977 (inactive) | 1.12 (inactive) | 0.888 (inactive) |
| COc1ccc2cc1Oc1ccc(cc1)C[C@H]1c3c(cc4c(c3Oc3cc5c(cc3OC)CCN(C)[C@@H]5C2)OCO4)CCN1C [Cepharanthine] | 0.589 (inactive) | 1.13 (inactive) | 0.934 (inactive) | 0.912 (inactive) |
| N#Cc1ccnc(N2C(=O)CC[C@H]2C(=O)N(c2cncc(F)c2)[C@H](C(=O)NC2CC(F)(F)C2)c2ccccc2Cl)c1 [Ivosidenib] | 1.32 (inactive) | 1.27 (inactive) | 1.25 (inactive) | 1.06 (inactive) |
| NC1CCCCC1N.O=C([O-])C(=O)[O-].[Pt+2] (stereo unspecified) [Oxaliplatin] | 1.09 (inactive) | 1.05 (inactive) | 1.01 (inactive) | 1.12 (inactive) |
| CS(=O)(=O)O.Cc1ccc(NC(=O)c2ccc(CN3CCN(C)CC3)cc2)cc1Nc1nccc(-c2cccnc2)n1 [Imatinib Mesylate] | 1.15 (inactive) | 0.965 (inactive) | 0.94 (inactive) | 1.1 (inactive) |
| Nc1nc(Cl)nc2c1ncn2[C@H]1C[C@H](O)[C@@H](CO)O1 [Cladribine] | 0.402 (active) | 0.592 (inactive) | 0.977 (inactive) | 0.722 (active) |
| CCN(CC)CCNC(=O)c1c(C)[nH]c(/C=C2\C(=O)Nc3ccc(F)cc32)c1C.C[C@@H](CC(=O)O)C(=O)O [Sunitinib Malate] | 0.864 (inactive) | 1.03 (inactive) | 1.08 (inactive) | 0.927 (inactive) |
| CCOC(=O)c1ccc(C#Cc2ccc3c(c2)C(C)(C)CCS3)nc1 [Tazarotene] | 1.1 (inactive) | 1.16 (inactive) | 1.09 (inactive) | 1.23 (inactive) |
| C=CC(=O)Nc1cccc(Nc2nc(Nc3ccc(N4CCN(C(C)=O)CC4)cc3OC)ncc2C(F)(F)F)c1 [Rociletinib] | 0.95 (inactive) | 0.71 (inactive) | 0.855 (inactive) | 0.836 (inactive) |
| C#CCC(Cc1cnc2nc(N)nc(N)c2n1)c1ccc(C(=O)N[C@@H](CCC(=O)O)C(=O)O)cc1 (stereo partly specified) [Pralatrexate] | 1.03 (inactive) | 0.982 (inactive) | 0.982 (inactive) | 1.09 (inactive) |
| COc1ccc2c(c1OC)C(=O)O[C@@H]2[C@H]1c2c(cc3c(c2OC)OCO3)CC[NH+]1C.[Cl-] [Noscapine hydrochloride] | 1.12 (inactive) | 1.13 (inactive) | 1.04 (inactive) | 1.13 (inactive) |
| N.N.O=C([O-])C1(C(=O)[O-])CCC1.[Pt+2] [Carboplatin] | 1.13 (inactive) | 1.05 (inactive) | 0.973 (inactive) | 1.23 (inactive) |
| CCCc1cc(C)[nH]c(=O)c1CNC(=O)c1cc(-c2ccnc(N3CCN(C)CC3)c2)cc2c1cnn2C(C)C | 1.45 (inactive) | 1.01 (inactive) | 0.999 (inactive) | 0.88 (inactive) |
| O=C(c1ccc(F)c(F)c1Nc1ccc(I)cc1F)N1CC(O)([C@@H]2CCCCN2)C1 [Cobimetinib] | 0.0964 (active) | 0.715 (inactive) | 0.309 (active) | 0.302 (active) |
| O=c1[nH]cc(F)c(=O)[nH]1 [Fluorouracil] | 1.46 (inactive) | 1.01 (inactive) | 1.14 (inactive) | 1.06 (inactive) |
| C[C@@H](Oc1cc(-c2cnn(C3CCNCC3)c2)cnc1N)c1c(Cl)ccc(F)c1Cl [Crizotinib] | 1.06 (inactive) | 0.986 (inactive) | 1.16 (inactive) | 0.825 (inactive) |
| CC[C@]1(O)C[C@H]2CN(CCc3c([nH]c4ccccc34)[C@@](C(=O)OC)(c3cc4c(cc3OC)N(C=O)[C@H]3[C@@](O)(C(=O)OC)[C@H](OC(C)=O)[C@]5(CC)C=CCN6CC[C@]43[C@@H]65)C2)C1.O=S(=O)(O)O [Vincristine sulfate] | 0.517 (inactive) | 0.642 (inactive) | 0.455 (active) | 0.242 (active) |

| SMILES | cell viability (Mel-DCC-11) | cell viability (NHEM-hTERT) | cell viability (Mel-DCC-11-R; vemurafenib co-treatment 0 µM) | cell viability (Mel-DCC-11-R; vemurafenib co-treatment 8 µM) |
| --- | --- | --- | --- | --- |
| COc1cc2nccc(Oc3ccc(NC(=O)NC4CC4)c(Cl)c3)c2cc1C(N)=O [Lenvatinib] | 1.26 (inactive) | 0.784 (inactive) | 1.03 (inactive) | 1.17 (inactive) |
| CNC(=O)c1ccccc1Sc1ccc2c(/C=C/c3ccccn3)n[nH]c2c1 [Axitinib] | 1.51 (inactive) | 0.879 (inactive) | 0.981 (inactive) | 1.03 (inactive) |
| COc1cccc2c1C(=O)c1c(O)c3c(c(O)c1C2=O)C[C@@](O)(C(C)=O)C[C@@H]3O[C@H]1C[C@H](N)[C@H](O)[C@H](C)O1.Cl [Daunorubicin hydrochloride] | 0.0325 (active) | 0.363 (active) | 0.0677 (active) | 0.0387 (active) |
| CO[C@@]12[C@H](COC(N)=O)C3=C(C(=O)C(C)=C(N)C3=O)N1C[C@@H]1N[C@@H]12 [Mitomycin C] | 1.76 (inactive) | 0.685 (inactive) | 1.6 (inactive) | 0.859 (inactive) |
| COc1ccc(-c2cc(=S)ss2)cc1 [Anethole trithione] | 1.28 (inactive) | 1.05 (inactive) | 1.04 (inactive) | 1.13 (inactive) |
| COC(=O)[C@]12CCC(C)(C)C[C@H]1[C@H]1C(=O)C=C3[C@@]4(C)C=C(C#N)C(=O)C(C)(C)[C@@H]4CC[C@@]3(C)[C@]1(C)CC2 [Bardoxolone Methyl] | 0.711 (inactive) | 0.0925 (active) | 0.833 (inactive) | 0.578 (active) |
| CN(C)c1nc(N(C)C)nc(N(C)C)n1 [Altretamine] | 0.88 (inactive) | 0.945 (inactive) | 0.973 (inactive) | 0.92 (inactive) |
| CC/C(=C(\c1ccc(O)cc1)c1ccc(OCCNC)cc1)c1ccccc1 [(E/Z)-Endoxifen] | 1.05 (inactive) | 0.88 (inactive) | 1.15 (inactive) | 1.14 (inactive) |
| N#CC[C@H](C1CCCC1)n1cc(-c2ncnc3[nH]ccc23)cn1 [(R)-Ruxolitinib] | 1.03 (inactive) | 1.1 (inactive) | 0.967 (inactive) | 1.03 (inactive) |
| [Cl][Pt+2][Cl] [Cisplatin] | 1.12 (inactive) | 1.04 (inactive) | 1.08 (inactive) | 1.28 (inactive) |
| Cn1nnc2c(C(N)=O)ncn2c1=O [Temozolomide] | 0.893 (inactive) | 1.01 (inactive) | 0.884 (inactive) | 0.874 (inactive) |
| CC(C)C[C@H](NC(=O)[C@@H](O)[C@H](N)Cc1ccccc1)C(=O)O [Ubenimex] | 0.792 (inactive) | 0.944 (inactive) | 1.12 (inactive) | 0.942 (inactive) |
| CC(/C=C/C=C(\C)C(=O)O[C@@H]1O[C@H](CO[C@@H]2O[C@H](CO)[C@@H](O)[C@H](O)[C@H]2O)[C@@H](O)[C@H](O)[C@H]1O)=C\C=C\C=C(C)\C=C\C=C(/C)C(=O)O[C@@H]1O[C@H](CO[C@@H]2O[C@H](CO)[C@@H](O)[C@H](O)[C@H]2O)[C@@H](O)[C@H](O)[C@H]1O [Crocin] | 1.28 (inactive) | 1.12 (inactive) | 0.985 (inactive) | 1.03 (inactive) |
| COc1cc(Nc2c(C#N)cnc3cc(OCCCN4CCN(C)CC4)c(OC)cc23)c(Cl)cc1Cl [Bosutinib] | 1.06 (inactive) | 1.12 (inactive) | 0.914 (inactive) | 1.14 (inactive) |
| CS(=O)(=O)c1ccc(C2=C(c3ccccc3)C(=O)OC2)cc1 [Rofecoxib] | 0.898 (inactive) | 0.925 (inactive) | 0.862 (inactive) | 0.825 (inactive) |
| N#Cc1ccc(C(c2ccc(C#N)cc2)n2cncn2)cc1 [Letrozole] | 1.01 (inactive) | 1.03 (inactive) | 1.08 (inactive) | 1.06 (inactive) |
| O=C(/C=C\n1cnc(-c2cc(C(F)(F)F)cc(C(F)(F)F)c2)n1)NNc1cnccn1 [Selinexor] | 0.445 (active) | 0.73 (inactive) | 1.59 (inactive) | 0.678 (active) |
| COc1cc2c(Nc3ccc(Br)cc3F)ncnc2cc1OCC1CCN(C)CC1 [Vandetanib] | 1.16 (inactive) | 1.02 (inactive) | 1.29 (inactive) | 1.01 (inactive) |
| CCC1=C[C@@H]2CN(C1)Cc1c([nH]c3ccccc13)[C@@](C(=O)OC)(c1cc3c(cc1OC)N(C)[C@H]1[C@@](O)(C(=O)OC)[C@H](OC(C)=O)[C@]4(CC)C=CCN5CC[C@]31[C@@H]54)C2.O=C(O)[C@H](O)[C@@H](O)C(=O)O.O=C(O)[C@H](O)[C@@H](O)C(=O)O [Vinorelbine Tartrate] | 0.78 (inactive) | 0.644 (inactive) | 1.04 (inactive) | 0.703 (active) |
